Data on three compounds can be found in PubChem BioAssay (NCATS).

The target in experiment [1] is Bile acid receptor (Homo sapiens) (UniProt Q96RI1). The experiment is described as follows: qHTS assay for small molecule agonists of farnesoid X receptor signaling (AID 588527; calls by dose curve;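 note: series mostly up to about 77 µM; 0% = vehicle basal and 100% = reference agonist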). Particulars: HEK293T FXR-UAS-bla, beta-lactamase ratio, 16 h; activation: stronger effect = higher value. In short, it runs like this:
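Agonist-mode beta-lactamase reporter in GeneBLAzer FXR-UAS-bla HEK293T cells, titration up to 92 uM, 16 h exposure at 37 C, CCF4 fluorescence. Response scaled to DMSO (0%) and 100 uM chenodeoxycholic acid (100%), then Hill-fitted for EC50 and efficacy.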
Background: qHTS replaces the single test concentration by a dilution series.

Experiment [2] addresses Peroxisome proliferator-activated receptor gamma (Homo sapiens) (UniProt P37231). Kind of experiment: qHTS assay for small molecule agonists of peroxisome proliferator-activated receptor gamma signaling (AID 588536; active = well fitted curve in the direction sought with a large enough effect in the signal ratio, with a control signal flat, not every such curve was filed as active; the % refers to the signal ratio;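 note: 0% = DMSO basal wells and 100% = rosiglitazone at 2 µM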). In short, it runs like this:
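This is an agonist-mode beta-lactamase reporter assay in HEK293 PPAR-gamma-UAS-bla cells with 1% charcoal/dextran FBS. Compound titrations ran 16 h at 37 C before CCF4 detection. EC50 and efficacy are Hill fits scaled to 2 uM rosiglitazone (100%) and DMSO basal.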

Experiment [3] has as its target Vitamin D3 receptor (Homo sapiens) (UniProt P11473). Kind of experiment: qHTS assay for small molecule agonists of vitamin D receptor signaling (AID 588543; calls by dose curve;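 note: 0% = DMSO basal and 100% = reference agonist control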). Put shortly:
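Measured: β-lactamase reporter activity (CCF4, 405 nm excitation, 460/530 nm emission) in HEK293T VDR-UAS-bla cells after 16 h compound exposure at 37 °C. Normalization against 50 nM 1α,25-dihydroxyvitamin D3 and DMSO; Hill-fit EC50.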

Experiment [4] in a line: qHTS assay for small molecule activators of the p53 signaling pathway (AID 651743; active = well fitted activation curve with a large enough effect in the signal ratio, not every such curve was filed as active; the % refers to the signal ratio; note: potency is the fitted concentration of half-maximal effect; for activation: series mostly up to about 92 µM; % of control where 0% means no effect). The settings on record: HCT-116 p53RE-bla, beta-lactamase FRET ratio, 16 h; activation: stronger effect = higher value. Put shortly: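 After 16 hours compound treatment at 37 C, HCT-116 cells stably expressing p53RE-driven beta-lactamase were loaded with LiveBLAzer B/G FRET substrate for 2 hours at room temperature. Fluorescence intensity served as the p53 activation read-out.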

A short description of experiment [5]: qHTS assay for small molecule activators of the nuclear factor-kappa B (NF-kB) signaling pathway (AID 651749; active = well fitted activation curve with a large enough effect in the signal ratio; the % refers to the signal ratio; note: series mostly up to about 77 µM; % of control where 0% means no effect). The settings on record: NF-kB-bla ME-180 cells, beta-lactamase FRET ratio, 16 h; activation: stronger effect = higher value. Put shortly: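 Activation measured after 16 hr compound treatment at 37C, 5% CO2, of 2,000 ME-180 cells/well stably expressing an NF-kB response element–driven beta-lactamase reporter, via FRET-disruption fluorescence.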

Experiment [6] is described as follows: qHTS assay for environmental chemicals that activate the Aryl hydrocarbon Receptor (AhR) signaling pathway (AID 651777). Note: % of control where 0% means no effect; nearly all actives have a fitted effect of over 15% in size. The settings on record: 1A2-DRE human hepatoma cells, luciferase, 24 h; activation: stronger effect = higher value. Put shortly:
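Quantitative HTS in stably transfected human liver-derived cells whose luciferase gene sits downstream of the CYP1A2 promoter and dioxin response element. After 24 hr exposure at 37 C, One-Glo luminescence was measured.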

Experiment [7] has as its target Peroxisome proliferator-activated receptor alpha (Homo sapiens) (UniProt Q07869). The experiment is described as follows: qHTS assay for small molecule agonists of the peroxisome proliferator-activated receptor alpha (PPARalpha) signaling pathway (AID 651778). Note: % of control where 0% means no effect. The settings on record: PathHunter PPARalpha complementation, chemiluminescence, 6 h; max response: stronger effect = higher value. In short, it runs like this: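 Chemiluminescence from complemented enzyme reported PPARalpha activation in cells after 6 hr of compound treatment at 37 C. The detection reagent was incubated for 60 min at room temperature, and compounds were scored as agonists.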

A short description of experiment [8]: qHTS assay for cell viability of HEK293 cells (AID 743288). Note: % is set by controls: 0 for no effect and ±100 for the full control effect; nearly all actives have a fitted effect of over 50% in size. The settings on record: ATP luminescence (CellTiter-Glo), 18 h; max response: stronger effect = lower value. Put shortly:
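HEK293, 18 h, 37 C, ATP luminescence. Cells at 2,000/well were allowed at least 5 h to settle before dosing; CellTiter-Glo developed 30 min at RT.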

For experiment [9], the target named is Peroxisome proliferator-activated receptor delta (Homo sapiens) (UniProt Q03181). The experiment is described as follows: qHTS assay for small molecule agonists of peroxisome proliferator-activated receptor delta signaling (AID 588534; calls by dose curve;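 note: 0% = DMSO basal wells and 100% = positive control agonist at 10 µM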). In short, it runs like this: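 Agonist-mode beta-lactamase reporter readout (CCF4 dye, 2 h at RT) after 18 h at 37 °C exposure to a titration; Hill-equation fitting gave EC50 and maximal response.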
Chain of Peroxisome proliferator-activated receptor delta (Homo sapiens) (Q03181 whole entry, looked up): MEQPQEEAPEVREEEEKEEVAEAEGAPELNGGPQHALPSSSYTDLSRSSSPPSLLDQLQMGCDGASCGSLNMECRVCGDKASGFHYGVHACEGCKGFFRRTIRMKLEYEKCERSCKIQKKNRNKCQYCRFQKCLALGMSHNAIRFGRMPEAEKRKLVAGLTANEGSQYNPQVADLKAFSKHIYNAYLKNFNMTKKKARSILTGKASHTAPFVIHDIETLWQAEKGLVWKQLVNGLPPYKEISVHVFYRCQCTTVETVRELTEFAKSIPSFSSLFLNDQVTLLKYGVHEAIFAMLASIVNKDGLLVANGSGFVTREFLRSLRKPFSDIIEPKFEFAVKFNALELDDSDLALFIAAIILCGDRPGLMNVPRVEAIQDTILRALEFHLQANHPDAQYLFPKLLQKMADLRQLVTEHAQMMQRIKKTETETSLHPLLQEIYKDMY

Experiment [10] can be described thus: qHTS assay for small molecule antagonists of peroxisome proliferator-activated receptor delta signaling (AID 588535; active = well fitted inhibition curve with a large enough effect in the signal ratio, with a control signal flat, not every such curve was filed as active; the % refers to the signal ratio;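 for max response: cells co-treated with a PPAR-delta agonist as stimulator during compound exposure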). Particulars: HEK293T PPARd-UAS-bla, beta-lactamase FRET ratio, 18 h; 460 nm channel. In short, it runs like this: (§1)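 Titrations were run on PPAR-delta-UAS-bla HEK293T cells in charcoal/dextran-stripped serum, incubated 18 h at 37 C. CCF4 fluorescence (460/530 nm) after 2 h RT; Hill equation yields IC50 and maximal response.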

Experiment [11] deals with Peroxisome proliferator-activated receptor delta (Homo sapiens) (UniProt Q03181). Described as above. Put shortly:
as §1

The nature of experiment [12]: qHTS assay for small molecule agonists of retinoid X receptor alpha signaling (AID 588544; calls by dose curve;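 for activation: 0% = DMSO basal wells and 100% = reference agonist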). The settings on record: HEK293T RXRa-UAS-bla, beta-lactamase reporter, 18 h; 530 nm emission.
In experiment [13] the target is Retinoic acid receptor RXR-alpha (Homo sapiens) (UniProt P19793). The experiment is described as above.
Chain of Retinoic acid receptor RXR-alpha (Homo sapiens) (P19793 whole entry, looked up): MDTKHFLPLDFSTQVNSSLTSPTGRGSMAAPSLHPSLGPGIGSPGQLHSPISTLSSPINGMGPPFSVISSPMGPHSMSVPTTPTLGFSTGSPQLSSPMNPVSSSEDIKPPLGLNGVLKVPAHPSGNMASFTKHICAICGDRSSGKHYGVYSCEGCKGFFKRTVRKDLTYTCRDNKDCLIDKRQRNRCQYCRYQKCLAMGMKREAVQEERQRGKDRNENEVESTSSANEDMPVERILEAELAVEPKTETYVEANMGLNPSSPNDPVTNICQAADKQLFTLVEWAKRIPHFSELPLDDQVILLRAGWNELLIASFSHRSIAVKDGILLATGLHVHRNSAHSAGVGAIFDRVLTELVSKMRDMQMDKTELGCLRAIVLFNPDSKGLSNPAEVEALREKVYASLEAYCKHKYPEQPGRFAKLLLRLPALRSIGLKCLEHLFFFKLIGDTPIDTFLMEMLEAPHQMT
For experiment [14], the target named is Thyroid hormone receptor beta (Homo sapiens) (UniProt P10828). Kind of experiment: qHTS assay for small molecule antagonists of thyroid hormone receptor beta signaling (AID 588547; active = well fitted inhibition curve with a large enough effect in the signal ratio, with a control signal flat, not every such curve was filed as active; the % refers to the signal ratio;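 note: cells stimulated with 0.4 nM T3 agonist during compound exposure; series mostly up to about 77 µM; % is set by controls: 0 for no effect and ±100 for the full control effect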). The settings on record: TR-UAS-bla HEK293, beta-lactamase ratio, antagonist mode, 18 h. Put shortly:
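Inhibition of T3-driven (0.4nM final) beta-lactamase reporter activity was measured over 0.59 nM to 92 uM compound after 18 h at 37 C. The cells were GripTite HEK293 TR-UAS-bla in charcoal/dextran-stripped serum, with CCF4 ratio read-out and IC50 from Hill fits.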

Experiment [15] in a line: qHTS assay for small molecule agonists of the antioxidant response element (ARE) signaling pathway measured by Nrf2-dependant transcriptional activity (AID 720636; active = well fitted curve in the direction sought with a large enough effect in the repeat runs; an effect the other way counts as inactive or inconclusive; note: % of control where 0% means no effect). Put shortly: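 Quantitative HTS format in HepG2 cells stably expressing an ARE-luciferase reporter; 16 hr compound treatment at 37 C, luciferase signal detected with ONE-Glo.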
Experiment [16] in a line: qHTS assay for small molecule agonists of the antioxidant response element (ARE) signaling pathway measured by Nrf2-dependant transcriptional activity - cell viability counter screen (AID 720653; active = well fitted curve in the direction sought with a large enough effect in the repeat runs; an effect the other way counts as inactive or inconclusive; note: % is set by controls: 0 for no effect and ±100 for the full control effect). The settings on record: ARE-bla HepG2 viability, CellTiter-Glo ATP luminescence, 16 h; max response: stronger effect = lower value. In short, it runs like this:
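Cytotoxicity counter screen: intracellular ATP quantified by CellTiter-Glo luminescence in the same ARE-bla HepG2 plates, after 16 h compound exposure and a 2 h beta-lactamase substrate step.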

A short description of experiment [17]: qHTS assay for cell viability of the p53RE-bla HCT-116 cell line (AID 743292). Note: % is set by controls: 0 for no effect and ±100 for the full control effect; nearly all actives have a fitted effect of over 55% in size. Put shortly:
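Viability of compound-treated p53RE-bla HCT-116 cells is taken from ATP-dependent luciferase luminescence. Treatment lasts 16 h at 37 C after a 5 h settling period; detection follows 30 min at room temperature.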

Experiment [18] deals with Nuclear receptor subfamily 1 group I member 2 (Rattus norvegicus) (UniProt Q9R1A7). Kind of experiment: qHTS assay for small molecule activators of the rat pregnane X receptor (rPXR) signaling pathway (AID 651751; call rule not given here; note: 0% is about no effect). The settings on record: rPXR reporter cells, luciferase (One-Glo), 24 h.
Chain of Nuclear receptor subfamily 1 group I member 2 (Rattus norvegicus) (Q9R1A7 whole entry, looked up): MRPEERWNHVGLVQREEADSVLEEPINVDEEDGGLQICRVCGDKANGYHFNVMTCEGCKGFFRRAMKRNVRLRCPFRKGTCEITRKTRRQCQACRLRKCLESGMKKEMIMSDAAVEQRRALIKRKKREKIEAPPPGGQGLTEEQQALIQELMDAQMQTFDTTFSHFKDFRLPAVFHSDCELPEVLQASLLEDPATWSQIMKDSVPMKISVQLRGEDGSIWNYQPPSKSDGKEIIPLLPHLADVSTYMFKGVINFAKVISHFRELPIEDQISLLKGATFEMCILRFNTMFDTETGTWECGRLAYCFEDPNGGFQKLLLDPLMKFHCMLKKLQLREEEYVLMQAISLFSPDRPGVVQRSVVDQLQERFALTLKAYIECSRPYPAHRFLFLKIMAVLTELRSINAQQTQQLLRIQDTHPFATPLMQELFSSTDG
The target of experiment [19] is Glucocorticoid receptor (Homo sapiens) (UniProt P04150). Kind of experiment: qHTS assay for small molecule agonists of glucocorticoid receptor signaling (AID 588532; active = well fitted curve in the direction sought with a large enough effect in the signal ratio, with a control signal flat; the % refers to the signal ratio;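 note: 100% = dexamethasone at 0.1 µM and 0% = DMSO only wells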). The settings on record: HeLa MMTV-bla, beta-lactamase ratio, agonist, 18 h; activation: stronger effect = higher value, percent of dexamethasone control, DMSO zero. Put shortly:
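Quantitative HTS using CellSensor MMTV-bla HeLa cells in charcoal/dextran-treated serum; compounds tested up to 92 uM. After 18 h at 37 C, CCF4 dye reported reporter induction.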

For experiment [20] the target is unchanged. Kind of experiment: qHTS assay for small molecule antagonists of glucocorticoid receptor signaling (AID 588533; active = well fitted inhibition curve with a large enough effect in the signal ratio, with a control signal flat, not every such curve was filed as active; the % refers to the signal ratio;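 note: cells stimulated with 2 nM dexamethasone as agonist; % is set by controls: 0 for no effect and ±100 for the full control effect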). In short, it runs like this: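 Antagonist-mode qHTS: compound titrations added to GRE-bla HeLa cells, then dexamethasone 2 nM final; 18 h, 37 C. CCF4 FRET fluorescence normalized to dexamethasone and DMSO; IC50 from Hill fit.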
For experiment [21], the target named is Peroxisome proliferator-activated receptor gamma (Homo sapiens) (UniProt P37231). The experiment is described as follows: qHTS assay for small molecule antagonists of peroxisome proliferator-activated receptor gamma signaling (AID 588537; active = well fitted inhibition curve with a large enough effect in the signal ratio, with a control signal flat, not every such curve was filed as active; the % refers to the signal ratio;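 note: reporter cells co-stimulated with 50 nM rosiglitazone agonist during compound treatment; % of control where 0% means no effect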). In short, it runs like this: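 Antagonist-mode β-lactamase reporter screen run as a titration series. HEK293 PPARγ-UAS-bla cells are stimulated with rosiglitazone (50 nM final) for 16 h, then CCF4 is read at 460/530 nm. Data are scaled between DMSO and rosiglitazone and fitted to the Hill equation.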
Chain of Peroxisome proliferator-activated receptor gamma (Homo sapiens) (P37231 whole entry, looked up): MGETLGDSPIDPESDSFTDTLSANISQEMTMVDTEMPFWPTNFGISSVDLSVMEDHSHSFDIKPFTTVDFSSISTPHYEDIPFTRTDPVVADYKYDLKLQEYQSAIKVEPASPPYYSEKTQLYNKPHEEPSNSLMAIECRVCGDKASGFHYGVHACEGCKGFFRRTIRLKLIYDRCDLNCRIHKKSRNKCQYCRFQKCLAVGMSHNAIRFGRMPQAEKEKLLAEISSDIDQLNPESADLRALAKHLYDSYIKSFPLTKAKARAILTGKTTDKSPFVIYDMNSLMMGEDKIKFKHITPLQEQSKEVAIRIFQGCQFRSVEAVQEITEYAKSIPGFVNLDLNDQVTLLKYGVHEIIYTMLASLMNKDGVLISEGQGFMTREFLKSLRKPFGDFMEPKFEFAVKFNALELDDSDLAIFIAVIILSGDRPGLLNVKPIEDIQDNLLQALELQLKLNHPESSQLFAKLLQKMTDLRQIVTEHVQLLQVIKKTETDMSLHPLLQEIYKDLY

For experiment [22], the target named is Thyroid hormone receptor beta (Homo sapiens) (UniProt P10828). Kind of experiment: qHTS assay for small molecule agonists of thyroid hormone receptor beta signaling (AID 588545; calls by dose curve;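 note: 0% = DMSO only and 100% = 10 nM T3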). In short, it runs like this:
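Stimulation of a TR-driven beta-lactamase reporter was quantified in GripTite HEK 293 cells. Compound series ran for 18 hrs; curves were normalized to T3 and DMSO controls and fitted to yield EC50.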

Experiment [23] can be described thus: qHTS assay for small molecule antagonists of retinoid X receptor alpha signaling (AID 588546).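 Note: cells stimulated with 9-cis-retinoic acid as agonist; % is set by controls: 0 for no effect and ±100 for the full control effect.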 Particulars: HEK293T RXRa-UAS-bla, beta-lactamase ratio, antagonist mode; measured here: W530 green channel, cytotoxicity proxy. Put shortly:
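Beta-lactamase reporter inhibition, read as CCF4 fluorescence ratio (ex 405, em 460/530 nm) after 2 h at RT. HEK293T UAS-bla cells, 2500/well, were stimulated with 9-cis-RA at 500 or 100 nM final alongside test compound for 18 h at 37 C.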

Experiment [24] is described as follows: qHTS assay for small molecule activators of the human pregnane X receptor (PXR) signaling pathway (AID 720659; call rule not given here; note: 0% is about no effect).

Inconclusive results are not listed. Active and inactive are the calls of the source. Unless noted, calls come from the whole dose curve; as a rule, active = well fitted curve in the direction sought with a large enough effect; inconclusive = small, poorly fitted or top-dose-only effect, or another doubt; inactive = no such curve, though single readings can be large; an effect the other way counts as inactive or inconclusive.

Chain of Thyroid hormone receptor beta (Homo sapiens) (P10828 whole entry, looked up): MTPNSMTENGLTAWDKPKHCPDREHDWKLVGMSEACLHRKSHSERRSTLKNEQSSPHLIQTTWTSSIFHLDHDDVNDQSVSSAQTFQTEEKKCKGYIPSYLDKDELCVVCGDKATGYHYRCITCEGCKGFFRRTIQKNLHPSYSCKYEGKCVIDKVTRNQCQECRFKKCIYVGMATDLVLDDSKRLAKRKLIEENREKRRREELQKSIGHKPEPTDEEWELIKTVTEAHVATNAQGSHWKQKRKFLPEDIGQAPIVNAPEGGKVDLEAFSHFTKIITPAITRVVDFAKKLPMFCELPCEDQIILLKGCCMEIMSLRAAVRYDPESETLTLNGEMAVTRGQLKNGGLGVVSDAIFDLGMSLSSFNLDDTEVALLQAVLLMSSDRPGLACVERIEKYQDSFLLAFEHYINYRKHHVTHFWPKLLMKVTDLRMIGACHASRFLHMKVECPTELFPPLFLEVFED
Chain of Bile acid receptor (Homo sapiens) (Q96RI1 whole entry, looked up): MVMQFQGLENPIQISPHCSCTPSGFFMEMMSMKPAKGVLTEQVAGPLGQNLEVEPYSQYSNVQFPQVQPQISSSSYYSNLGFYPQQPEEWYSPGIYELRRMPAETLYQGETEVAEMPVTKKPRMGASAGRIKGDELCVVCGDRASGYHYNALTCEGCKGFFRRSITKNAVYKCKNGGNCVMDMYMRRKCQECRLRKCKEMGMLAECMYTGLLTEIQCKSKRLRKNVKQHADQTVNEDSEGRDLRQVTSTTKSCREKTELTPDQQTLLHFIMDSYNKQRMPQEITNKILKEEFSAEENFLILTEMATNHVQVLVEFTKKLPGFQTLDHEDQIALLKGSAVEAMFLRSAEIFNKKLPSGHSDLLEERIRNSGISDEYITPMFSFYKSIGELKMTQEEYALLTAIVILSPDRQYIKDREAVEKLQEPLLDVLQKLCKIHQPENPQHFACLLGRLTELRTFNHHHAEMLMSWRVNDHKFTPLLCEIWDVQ
Chain of Glucocorticoid receptor (Homo sapiens) (P04150 whole entry, looked up): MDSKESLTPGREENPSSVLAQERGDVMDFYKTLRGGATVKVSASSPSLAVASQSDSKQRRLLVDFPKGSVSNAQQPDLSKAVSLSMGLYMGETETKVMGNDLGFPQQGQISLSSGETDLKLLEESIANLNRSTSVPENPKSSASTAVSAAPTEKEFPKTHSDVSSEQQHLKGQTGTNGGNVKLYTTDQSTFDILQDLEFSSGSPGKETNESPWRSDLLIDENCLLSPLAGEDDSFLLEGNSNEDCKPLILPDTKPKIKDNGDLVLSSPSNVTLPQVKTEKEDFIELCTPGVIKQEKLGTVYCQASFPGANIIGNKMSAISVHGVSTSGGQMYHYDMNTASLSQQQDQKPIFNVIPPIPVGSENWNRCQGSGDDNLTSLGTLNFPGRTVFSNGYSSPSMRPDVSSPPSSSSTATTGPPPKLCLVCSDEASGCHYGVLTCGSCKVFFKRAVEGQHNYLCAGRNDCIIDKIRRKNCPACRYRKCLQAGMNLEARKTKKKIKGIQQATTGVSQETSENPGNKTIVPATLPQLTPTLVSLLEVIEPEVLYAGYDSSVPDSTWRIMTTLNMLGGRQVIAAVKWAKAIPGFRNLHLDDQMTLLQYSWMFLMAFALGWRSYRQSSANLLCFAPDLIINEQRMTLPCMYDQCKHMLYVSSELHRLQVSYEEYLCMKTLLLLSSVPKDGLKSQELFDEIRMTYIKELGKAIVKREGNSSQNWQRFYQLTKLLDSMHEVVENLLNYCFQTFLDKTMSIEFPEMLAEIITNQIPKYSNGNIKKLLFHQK
Chain of Peroxisome proliferator-activated receptor alpha (Homo sapiens) (Q07869 whole entry, looked up): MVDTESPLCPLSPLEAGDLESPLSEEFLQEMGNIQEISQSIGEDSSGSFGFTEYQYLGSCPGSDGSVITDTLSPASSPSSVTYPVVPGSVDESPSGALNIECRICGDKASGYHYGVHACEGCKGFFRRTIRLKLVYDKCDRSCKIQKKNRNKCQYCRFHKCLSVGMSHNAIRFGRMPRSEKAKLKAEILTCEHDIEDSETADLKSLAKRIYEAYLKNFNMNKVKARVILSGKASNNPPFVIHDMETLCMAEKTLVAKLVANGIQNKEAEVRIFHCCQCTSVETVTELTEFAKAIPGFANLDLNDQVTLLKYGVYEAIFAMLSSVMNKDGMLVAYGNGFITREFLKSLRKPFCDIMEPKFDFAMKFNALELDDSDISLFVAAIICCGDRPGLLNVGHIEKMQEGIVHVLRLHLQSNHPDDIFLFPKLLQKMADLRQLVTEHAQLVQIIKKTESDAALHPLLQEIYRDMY
Chain of Vitamin D3 receptor (Homo sapiens) (P11473 whole entry, looked up): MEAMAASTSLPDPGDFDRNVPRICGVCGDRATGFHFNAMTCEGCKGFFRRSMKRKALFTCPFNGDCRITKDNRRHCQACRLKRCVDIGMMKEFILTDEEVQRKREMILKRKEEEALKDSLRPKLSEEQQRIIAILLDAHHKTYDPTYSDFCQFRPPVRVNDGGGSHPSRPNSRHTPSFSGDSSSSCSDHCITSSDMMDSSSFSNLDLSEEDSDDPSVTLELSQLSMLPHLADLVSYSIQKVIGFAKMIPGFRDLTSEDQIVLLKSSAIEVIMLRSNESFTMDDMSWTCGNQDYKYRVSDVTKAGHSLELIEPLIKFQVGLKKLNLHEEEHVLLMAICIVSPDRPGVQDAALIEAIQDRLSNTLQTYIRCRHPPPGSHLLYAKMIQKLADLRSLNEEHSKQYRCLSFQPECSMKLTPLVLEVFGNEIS

With `Cc1ccc(-c2c(Cl)nc(C#N)n2S(=O)(=O)N(C)C)cc1`, the results for the activation in [1], in experiment [5] and in experiment [6] were 4.98% (inactive), 2.86% (inactive) and 12.8% (inactive), respectively. Besides, the Potency entry in [2] was “inactive”. In addition, the compound was called inactive in experiment [3]. Also, the Potency in experiment [4] was 28.2 µM (active). In addition, the max response is 15.7% (inactive) in [7] and -15.9% (inactive) in [8].
Regarding `CCOP(=O)(OCC)Oc1ccc([N+](=O)[O-])cc1`, the activation was 2.69% (inactive) in experiment [1], 0.546% (inactive) in experiment [5] and 0.386% (inactive) in [6]. The call in [9] was inactive. The max response was -45.6% in experiment [10]; -4.35% in experiment [12]; -2.58% (inactive) in experiment [7]; -9.88% (inactive) in [16]; -2.61% (inactive) in [8]; 3.26% (inactive) in experiment [18]. For the same compound, the Potency entry in experiment [11], in experiment [13], in experiment [15] and in experiment [17] was “inactive” in each case. For the same compound, the activity change % (negative = inhibition) in [14] is -16.8% (inactive).
Regarding `O=C(O)COc1ccc(Cl)cc1`, the activation was -1.72% (inactive) in experiment [19], -0.56% (inactive) in experiment [4], -0.213% (inactive) in [5] and 1.68% (inactive) in experiment [6]. In addition, the Potency result in experiment [20], in [11], in experiment [2], in experiment [21], in experiment [13] and in [22] was “inactive” throughout. For the same compound, the Potency entry in experiment [15] and in experiment [17] was “inactive” in each case. The outcome in [9], in experiment [3] and in experiment [24] was inactive. In addition, the max response in [10] was 9.9%; in experiment [12] it was 18.4%; in experiment [23] it was 0.278%; in [16] it was 1.53% (inactive); in [8], -5.08% (inactive); in experiment [18], -5.77% (inactive). Also, in experiment [14], the activity change % (negative = inhibition) was -4.24% (inactive).
